ELG1 DNA repair: ELG1-dependent DNA repair inhibition; HEK293T ELG1-luciferase reporter, luminescence, 16 h; DNA damage induced by 5-fluorouridine; 2.3% of 330,000 active; Potency, µM (highest dose often 46.1 µM), actives largely listed as inhibitors; also: nearly all actives have a fitted effect of over 55% in size
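Quantitative HTS, concentration-response format. 2,000 cells/well co-treated with 5-fluorouridine and compound, 16 hr in 5% CO2 at 37 °C; ONE-Glo luminescence read after 30 min.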
SW480 rereplic: DNA re-replication induction in SW480 cells; 1.8% of 340,000 active; AID 624297; Potency, µM (doses to about 46.1 µM), usual class: activators; SW480 DNA re-replication, Hoechst DNA content imaging, 48 h; also: nearly all actives have a fitted effect of over 55% in size
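First, 250 cells per well were seeded. Next, compound or vehicle (23 nL) was pinned in, plates sat 48 hr at 37 C. Finally Hoechst was added for 40 min before fluorescence scanning.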
KB-3-1 tox: KB-3-1 parental cell cytotoxicity. KB-3-1 viability, CellTiter-Glo ATP luminescence, 72 h. Potency, µM (highest dose often 46.1 µM), hits mostly cytotoxic. 1.4% of 400,000 active. AID 1347075; also: nearly all actives have a fitted effect of over 60% in size
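Multi-concentration cytotoxicity screen in KB-3-1 cells grown in DMEM lacking phenol red with 10% FBS. After 72 h at 37 °C with compound, ATP-dependent luminescence was recorded.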
MCF10A rerep: induces DNA re-replication in MCF 10a normal breast cells; MCF 10A DNA re-replication, Hoechst nuclear intensity, 48 h; Potency, µM (series often up to 46.1 µM), most hits filed as activators; 2.9% of 350,000 active; AID 624296; also: nearly all actives have a fitted effect of over 50% in size
KB-V1 MDR tox: kills drug-selected multidrug resistant KB-V1 cells; KB-V1 MDR cells viability, CellTiter-Glo, 72 h; Potency, µM (titrated, usually from 46.1 µM), most hits filed as cytotoxic; 3.4% of 400,000 active; also: nearly all actives have a fitted effect of over 60% in size
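Potencies derive from concentration-effect curves fitted to normalized luminescence (CellTiter-Glo) of KB-V1 cells treated for 72 h at 37 degrees C in phenol-red-free DMEM containing 10% FBS.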
Each line names hits and unclear results; the compound was inactive in the other large screens; ! = not confirmed by another sample. A selection: hits, their analogues and other compounds. The true share with any hit is near 8.1%. Calls follow the shape of the dose curve; as a rule, active = well fitted curve in the direction sought with a large enough effect; inconclusive = small, poorly fitted or top-dose-only effect, or another doubt; inactive = no such curve, though single readings can be large; an effect the other way counts as inactive or inconclusive.

CN(CCO)c1ccc2c(c1)OC[C@@H](Cc1ccccc1)NS2(=O)=O	KB-V1 MDR tox inconclusive (no result: ELG1 DNA repair, SW480 rereplic, MCF10A rerep)
CCc1cccc(CC)c1NC(=O)COC(=O)C1(c2ccc(Cl)cc2)CCCC1	KB-V1 MDR tox 4.6µM
c1ccc(Cn2c[n+](Cc3ccccc3)c3ccccc32)cc1	KB-3-1 tox 23.1µM
O=C(NNc1nc2c(F)cc(F)cc2s1)C1COc2ccccc2O1 (configuration not stated)	MCF10A rerep 0.92µM, KB-V1 MDR tox inconclusive
C/C(=N\NC(=O)c1ccccc1)c1cc2cc([N+](=O)[O-])ccc2oc1=O	none
CCOC(=O)c1nn(-c2ccc(C)cc2)c(=O)cc1OCC(=O)N1CCN(c2ccccc2)CC1	none
CCC(CC)NC(=O)c1cc2c(C)nn(Cc3ccccc3Cl)c2s1	ELG1 DNA repair inconclusive, SW480 rereplic inconclusive, KB-3-1 tox inconclusive, MCF10A rerep inconclusive, KB-V1 MDR tox 15µM
O=C(CCc1ccccc1)NCC(=O)N/N=C/c1ccc(O)cc1O	ELG1 DNA repair 8.2µM, SW480 rereplic inconclusive, MCF10A rerep inconclusive, KB-V1 MDR tox inconclusive
COc1ccc(C(=O)NCCc2cc3ccc(C)c(C)c3[nH]c2=O)cc1OC	ELG1 DNA repair inconclusive
COc1ccc(N(C)S(=O)(=O)c2cccc(C(=O)N3CCN(Cc4ccc5c(c4)OCO5)CC3)c2)cc1	MCF10A rerep inconclusive, KB-V1 MDR tox inconclusive
CCN(CC)S(=O)(=O)c1ccc(NC(=O)COC(=O)c2cc(S(=O)(=O)Nc3ccc(OC)cc3)ccc2O)cc1	SW480 rereplic inconclusive
Cc1ccc(C)c(N2CCN(C(=O)c3cc(S(=O)(=O)N4CCCC4)cn3C)CC2)c1	none
N/C(=N\c1nc2c(c(=O)[nH]1)CCC2)Nc1cccc2ccccc12	KB-3-1 tox 23µM, KB-V1 MDR tox inconclusive
CCOc1ccc(-c2ncncc2-c2ccc(OC)c(OC)c2)c(O)c1	none
CCCCN(CC)CCCNC(=O)c1cn(CC(C)C)c(=O)c2c1c1ccccc1n2C	KB-V1 MDR tox inconclusive
CCOC(=O)C1CCN(C(=O)CCN2C(=O)C3C4C=CC(C4)C3C2=O)CC1 (configuration not stated)	none
C=CCN(c1ccccc1OC)S(=O)(=O)c1ccc(Cl)c(C(=O)NCc2ccco2)c1	none (no result: ELG1 DNA repair, SW480 rereplic, MCF10A rerep)
O=C(Nc1ccc2c(c1)OCO2)C1CC(=O)N(CCc2ccccc2)C1 (configuration not stated)	none
CCCC(=O)c1ccc(N2CCN(C(=O)c3ccc(Br)cc3)CC2)c(F)c1	ELG1 DNA repair inconclusive
Cc1ccc(S(=O)(=O)Oc2ccccc2N2C(=O)C3CC=CCC3C2=O)cc1 (configuration not stated)	KB-V1 MDR tox 8.2µM
CCCOc1ccc(N2CC(C(=O)Nc3ccccc3C(=O)NCc3ccco3)CC2=O)cc1 (configuration not stated)	ELG1 DNA repair 18µM
O=[N+]([O-])c1ccc(S(=O)(=O)NCC(c2ccco2)N2CCc3ccccc3C2)cc1 (configuration not stated)	KB-V1 MDR tox inconclusive
CC[C@H](CO)Oc1cc(NCc2ccc(Cl)c(Cl)c2)c2ncn(C(C)C)c2c1	ELG1 DNA repair inconclusive, KB-3-1 tox inconclusive, MCF10A rerep 21µM
Cc1nn2c(C(F)(F)F)cc(-c3ccc(Cl)cc3)nc2c1C(=O)N1CCOCC1	ELG1 DNA repair 16.4µM, KB-V1 MDR tox inconclusive
N=c1c(C(=O)NCc2ccc(F)cc2)cc2c(=O)n3ccccc3nc2n1CC1CCCO1 (configuration not stated)	SW480 rereplic 2.9µM, MCF10A rerep inconclusive
C#C[C@]1(OC(C)=O)CC[C@H]2[C@@H]3CCC4=C[C@@H](OC(C)=O)CC[C@@H]4[C@H]3CC[C@@]21C	none (no result: ELG1 DNA repair, KB-3-1 tox, KB-V1 MDR tox)
O=C(NN=Cc1ccccc1O)c1cccc([N+](=O)[O-])c1	SW480 rereplic 0.58µM, KB-3-1 tox inconclusive, KB-V1 MDR tox inconclusive (no result: ELG1 DNA repair)
CNc1oc(-c2ccccc2Cl)nc1C#N	ELG1 DNA repair inconclusive, KB-3-1 tox inconclusive, KB-V1 MDR tox 21µM
O=[N+]([O-])c1cc(-c2ccccc2)cc([N+](=O)[O-])c1O	KB-3-1 tox 16µM, MCF10A rerep inconclusive, KB-V1 MDR tox 21µM (no result: ELG1 DNA repair)
CCN(CC)c1ccc(N=Cc2cc(Br)ccc2O)cc1	ELG1 DNA repair inconclusive, SW480 rereplic 10µM, KB-3-1 tox inconclusive, MCF10A rerep inconclusive
Cc1ccccc1-n1c(C)cc(/C=C2/C(=N)N3C(c4ccccc4)=CSC3=NC2=O)c1C	SW480 rereplic 14.1µM, KB-3-1 tox inconclusive, MCF10A rerep inconclusive, KB-V1 MDR tox inconclusive
COC(=O)c1ccc(NC(=S)N(Cc2cccnc2)Cc2ccco2)cc1	ELG1 DNA repair inconclusive
COCCn1c(=S)[nH]c2cc(C(=O)N3CCC(C(N)=O)(N4CCCCC4)CC3)ccc2c1=O	none
CS(=O)(=O)N(CC(=O)Nc1ccc2c(c1)OCCO2)c1ccc2c(c1)OCO2	none
O=C(NCCC1=CCCCC1)c1ccc(Cl)c(S(=O)(=O)N2CCOCC2)c1	ELG1 DNA repair inconclusive
CCN(CC)CCN1C(=O)C(O)=C(C(C)=O)C1c1ccccc1[N+](=O)[O-] (configuration not stated)	SW480 rereplic inconclusive, MCF10A rerep 20.6µM, KB-V1 MDR tox inconclusive
CC(Sc1nc2ccccc2c(=O)n1CC1CCCO1)C(=O)N(C)Cc1ccccc1 (configuration not stated)	ELG1 DNA repair inconclusive, KB-3-1 tox inconclusive
O=C1OC(c2ccc(Cl)cc2)=N/C1=C\C=C\c1ccco1	KB-3-1 tox inconclusive
COCCn1c(SCC(=O)Nc2ccc(F)c(Cl)c2)nc2c(oc3ccccc32)c1=O	none (no result: ELG1 DNA repair, SW480 rereplic, MCF10A rerep)
COc1ccc(Cn2nnc3c(=O)[nH]c(C4CCCN(C(=O)c5ccccc5)C4)nc32)cc1 (configuration not stated)	none
Cc1cc2ccccn2c1C(=O)c1ccc(F)cc1	SW480 rereplic inconclusive, KB-V1 MDR tox inconclusive
Cc1ccc(NC(=O)[C@H](Cc2c[nH]c3ccccc23)NC(=O)[C@@H]2Cc3ccccc3CN2)c(C)c1	KB-3-1 tox 1.8µM, MCF10A rerep inconclusive, KB-V1 MDR tox inconclusive
CN(C)/N=C/C=C1\CC/C(=C\c2ccc(Br)cc2)C1=O	ELG1 DNA repair inconclusive, SW480 rereplic inconclusive
COc1cccc(C2=NOC(C(=O)Nc3cc(C)on3)C2)c1 (configuration not stated)	none
CCOc1cc(/C=N/n2c(C)nc3ccccc3c2=O)ccc1O	SW480 rereplic inconclusive
OCCC1CN(Cc2cnc(-c3cccc4ccccc34)nc2)CCN1C1CCCCC1 (configuration not stated)	SW480 rereplic 1.8µM
COC(=O)c1[nH]c2cc(C)ccc2c1NC(=O)CN1CCN(c2ccccc2OC)CC1	ELG1 DNA repair 21µM, KB-3-1 tox inconclusive, KB-V1 MDR tox inconclusive
COc1ccc(C(=O)NCC(=O)N/N=C/c2cccc(OC(=O)c3ccco3)c2)cc1OC	MCF10A rerep 3.3µM, KB-V1 MDR tox inconclusive

Source: PubChem BioAssay
